± gives the standard deviation of the averaged measurements.
These molecules were tested against IKZF1 (dCK*-IKZF1 fusion in HEK293FT) (UniProt Q13422) (assay: inhibition of IKZF1 HTRF signal (DMSO = 0%, pomalidomide 10 uM = 100%); higher = lower IKZF1 protein level). Settings: compound concentration: 5 uM, overnight (~20 h).
Procedure, shortened: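 For percent inhibition of IKZF1 signal, each plate was normalised to vehicle and to a reference degrader. Cells were HEK293FT stably expressing an IKZF1 fusion, plated at 2000/well in 384-well format and treated overnight at 37 °C with 5 μM compound, one well each. Lysates were probed overnight with a commercial HTRF total-IKZF1 antibody kit, with the 665/620 nm ratio background-subtracted and vehicle and degrader fixed at 0% and 100%.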

Sequence of IKZF1 (dCK*-IKZF1 fusion in HEK293FT) (Q13422 whole entry, looked up, the tested form may be a part): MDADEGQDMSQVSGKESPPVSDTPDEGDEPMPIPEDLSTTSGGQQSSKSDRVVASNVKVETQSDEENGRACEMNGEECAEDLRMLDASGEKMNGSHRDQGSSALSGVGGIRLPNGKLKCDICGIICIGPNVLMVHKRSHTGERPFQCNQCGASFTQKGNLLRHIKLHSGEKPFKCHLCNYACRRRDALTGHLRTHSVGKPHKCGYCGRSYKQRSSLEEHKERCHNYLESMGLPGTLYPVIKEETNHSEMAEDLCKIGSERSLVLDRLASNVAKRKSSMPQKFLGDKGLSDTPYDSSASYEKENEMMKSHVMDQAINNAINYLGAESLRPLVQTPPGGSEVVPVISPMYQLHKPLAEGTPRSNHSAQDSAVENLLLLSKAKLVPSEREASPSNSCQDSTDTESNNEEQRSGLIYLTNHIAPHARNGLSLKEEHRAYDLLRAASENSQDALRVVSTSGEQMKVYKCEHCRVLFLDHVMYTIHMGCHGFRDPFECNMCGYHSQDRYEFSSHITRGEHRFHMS

SMILES | inhibition of IKZF1 HTRF signal [%]
CCCCCCCC[N+](C)(C)Cc1ccccc1 [benzyldimethyloctylammonium] | -57.3
COC(=O)Nc1nc2cc(SC(C)C)ccc2[nH]1 [methiazole] | 36.1
CCOC(=O)Nc1ccc2c(c1)N(C(=O)CCN1CCOCC1)c1ccccc1S2 [moracizine] | -24.3
C=C1/C(=C/C=C2\CCC[C@]3(C)[C@@H]([C@H](C)/C=C/[C@@H](C)C(C)C)CC[C@@H]23)C[C@@H](O)C[C@@H]1O [Doxercalciferol (Hectorol)] | -23
CCOC(=O)C1=C(C)NC(C)=C(C(=O)OC)C1c1cccc(Cl)c1Cl (stereo unspecified) | 18
Cc1ccc(S(=O)(=O)N/N=C/c2cc(Br)ccc2O)cc1 | 26 ± 7.3
CO[C@H]1/C=C/O[C@@]2(C)Oc3c(C)c(O)c4c(O)c(c5c(c4c3C2=O)=NC2(CCN(CC(C)C)CC2)N=5)NC(=O)C(C)=CC=CC(C)[C@H](O)[C@@H](C)[C@@H](O)[C@@H](C)[C@H](OC(C)=O)[C@@H]1C (stereo partly specified) [Rifabutin] | 0.83
CCOC(=O)c1ccc(N)cc1 | 16.4
O=C(Nc1ccc(S(=O)(=O)Nc2ccccc2Cl)c(Cl)c1)c1ccccn1 | 25.4
Cc1ncsc1-c1ccc(CNC(=O)[C@@H]2C[C@@H](O)CN2C(=O)[C@@H](NC(=O)COCCCCOc2ccc(-c3ccc(N4C(=S)N(c5ccc(C#N)c(C(F)(F)F)c5)C(=O)C4(C)C)cc3)cc2)C(C)(C)C)cc1 | 21.2
COCCOC(=O)C1=C(C)NC(C)=C(C(=O)OC(C)C)C1c1cccc([N+](=O)[O-])c1 (stereo unspecified) | -29.4

Reference: the supplement of paper PMC12340641
